HIF-2a block = inhibitors of HIF-2a. 786-0 RCC cells HIF-2a reporter, luciferase luminescence, overnight. actives 0.72% (n = 360,000). AID 624352. inhibition, % at 18.8 µM;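 active = inhibition of the luminescence signal of 40% or more relative to plate controls, in a single-dose primary screen at 18.75 µM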
Beta2AR agonist = agonists of human beta-2 adrenergic receptor inducing internalization | P07550 | Am2.2-beta2AR cells, FAP receptor internalization, flow cytometry | response, % (test concentration not listed) | actives 0.43% (n = 340,000);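 active = response above a set limit, near 3 SD of response in nonfluorescent compounds, cut at about 42% in these data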
Target sequence (P07550 whole entry, looked up): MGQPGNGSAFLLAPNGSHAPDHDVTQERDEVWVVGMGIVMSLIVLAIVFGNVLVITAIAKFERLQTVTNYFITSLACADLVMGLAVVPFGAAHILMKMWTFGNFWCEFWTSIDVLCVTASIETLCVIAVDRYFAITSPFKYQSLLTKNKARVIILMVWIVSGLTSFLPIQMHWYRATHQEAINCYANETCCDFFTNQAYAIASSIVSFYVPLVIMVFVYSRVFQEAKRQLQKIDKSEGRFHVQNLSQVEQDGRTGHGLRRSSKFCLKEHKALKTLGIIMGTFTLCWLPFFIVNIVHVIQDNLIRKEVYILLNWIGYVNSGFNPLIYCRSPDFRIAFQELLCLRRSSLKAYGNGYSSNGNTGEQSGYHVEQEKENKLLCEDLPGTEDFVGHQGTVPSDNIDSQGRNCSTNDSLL
TRPM1 prom inh = MITF TRPM1 promoter inhibition in SK-MEL-5 cells; SK-MEL-5 TRPM1 promoter luciferase, 24 h; inhibition, % at 12.5 µM; actives 0.83% (n = 330,000);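 active = mean inhibition across replicates of 60% or more, whatever share of single replicates reaches that level; inconclusive = some that reach 60%, reason not given; inactive = mean inhibition across replicates below 60%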
KKLEB tox = counter-screen for CF NF-kB inhibitors: cytotoxicity. KKLEB CF airway cells viability, ATPlite luminescence, overnight; hits give low values; cells stimulated with P. aeruginosa culture filtrate. activity change (cytotoxicity), % at 5 µM. actives 0.36% (n = 360,000);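 active = corrected activity change at or below -50% at 5 µM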
Peg3 promoter = reduces Peg3 promoter-driven luciferase expression in HeLa | HeLa PEG-Prom luciferase reporter, luminescence, overnight | inhibition, % at 20 µM | actives 1.7% (n = 360,000) | AID 588405;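 active = inhibition of at least 50% at 20 µM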
CF NFkB inh = cystic fibrosis NF-kB activation inhibition; KKLEB NF-kB-GFP reporter, PAF-induced, GFP fluorescence overnight; AID 588850; inhibition, % at 5 µM; actives 0.86% (n = 360,000);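 active = at least 50% inhibition at 5 µM, scaled per plate between neutral and stimulator controls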;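 note: PAF is a Pseudomonas aeruginosa culture filtrate used as stimulus; plate controls were PAF-stimulated DMSO wells for no effect and unstimulated DMSO wells for full effect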
* = called active by the depositor; ? = inconclusive; · = no result given. Shown are actives, neighbours in structure and some others; about 2.8% of the full set was active somewhere.

SMILES	HIF-2a block	Beta2AR agonist	TRPM1 prom inh	KKLEB tox	Peg3 promoter	CF NFkB inh
Cc1ccc(-c2csc(NC(=O)CSc3nc4ccccc4c(=O)n3CCCN(C)C)n2)cc1	-40	13	40	-19	70*	0
Cc1ccc(C)c(NC(=O)C(Sc2ncnc3ccccc23)c2ccccc2)c1 (stereo unspecified)	15	-7	0	-21	59*	9
COc1ccc(N2CC(C)(C)[C@H](CC(=O)Nc3ccccc3)C2=O)cc1	-5	·	·	-5	-19	0
Nc1ccc(-c2cnc(N)c(C(=O)c3cccnc3)n2)cn1	20	1	36	10	46	81*
COc1cc(OC)c(OC)cc1/C=N/Nc1ncnc2c1[nH]c1ccccc12	5	25	-9	-29	89*	30
COc1cc(F)ccc1-c1csc(C(C)(NC(C)=O)c2ccccc2)n1 (stereo unspecified)	1	·	·	-2	1	20
Cc1csc(N2CCN(c3cc4c(cc3Cl)nc(-c3ccncc3)n4CCCN3CCCC3)CC2)n1	18	8	90*	-7	-3	15
COc1ccc(-n2cc(-c3ccc(C)cc3)[n+]3c2SCC3)cc1	10	7	71*	8	14	-12
O=C(COc1coc(CN2CCc3ccccc32)cc1=O)Nc1cccc(F)c1	6	3	4	-56*	14	64*
CCN(CC)c1ncnc2c1ncn2[C@H]1CN(Cc2ccc(F)cc2)C[C@@H](CO)O1	23	·	·	16	14	-4
CCN(CC)CC(O)Cn1c(C)c(-c2ccccc2)c2cc([N+](=O)[O-])ccc21 (stereo unspecified)	-8	32	-16	-14	75*	-2
COc1ccc(CN(CCC(c2ccco2)C(C)C)C(C)=O)cc1OC (stereo unspecified)	17	5	-4	-8	1	23
O=C(Cc1ccccc1)Nc1ncnc2c1C(c1ccccc1)c1c(ccc3ccccc13)O2 (stereo unspecified)	21	7	16	-13	53*	18
Cc1ccc(S(=O)(=O)NN=C2CCCc3ccccc32)cc1	3	·	·	-5	10	4
COCOCCn1cc(CN2CCS(=O)(=O)N(Cc3ccc(-c4ccc(OC)cc4)cc3)C(C)C2=O)nn1 (stereo unspecified)	-9	·	·	-9	-15	2
Cc1cccc(C)c1N1C(=O)c2ccccc2NC(=O)C1C(=O)NCc1ccco1 (stereo unspecified)	9	·	·	·	·	·
Clc1ccccc1-c1ccc2ncnc(NCc3ccc4c(c3)OCO4)c2c1	0	5	-11	-24	20	18
O=C(CCS(=O)(=O)c1ccccc1)Nc1nc2cc3c(cc2s1)OCCO3	-88	2	1	-23	-87	45
C[C@@H]1CN([C@H](C)CO)C(=O)c2c(c3ccccc3n2C)-c2ccccc2CO[C@H]1CN(C)Cc1ccc(Oc2ccccc2)cc1	-34	·	·	-29	58*	30
Clc1ccccc1NN(Cc1ccncc1)c1ccccc1Cl	15	·	·	-1	33	30
CC(C)(C)NC(=O)C1c2ccccc2OCC(=O)N1CCc1ccccc1 (stereo unspecified)	21	·	·	·	·	·
COc1ccc(-n2c(C)c([N+](=O)[O-])c3ccc(O)c(CN4CCCCC4)c32)cc1	20	10	18	-33	10	73*
Cc1occc1C(=O)Nc1nnc(C(F)(F)F)s1	-46	-1	-16	3	-20	-2
COc1ccc(/C=C2\C(=O)N(c3c(Cl)cc(Cl)cc3Cl)N=C2NC(=O)c2cccc([N+](=O)[O-])c2)cc1	45*	31	20	-1	77*	-15
CC(=O)NCCCNC(=S)NCCCN(Cc1ccc(Cl)cc1)c1ccc(Br)cn1	-14	·	·	-17	16	2
SMILES	HIF-2a block	Beta2AR agonist	TRPM1 prom inh	KKLEB tox	Peg3 promoter	CF NFkB inh
O=C(Nc1ccc2oc(=O)ccc2c1)c1ccc(-c2cccc(Cl)c2)o1	-14	45*	-5	-9	21	1
O=C(NCC1CCCO1)C(c1cccs1)N(Cc1ccccc1Cl)C(=O)c1ccc(-c2ccccc2)[nH]1 (stereo unspecified)	9	32	8	-10	80*	7
C[C@@H](C(=O)Nc1ccc2c(c1)OCO2)n1c(=O)[nH]c2ccccc2c1=O	-7	8	9	2	-24	-6
Cc1ccccc1NC(=O)C(Cl)=C(Cl)Cl	-41	4	35	12	55*	-17
Oc1cccc(C(O)CNCc2ccc(-c3ccccc3)cc2)c1 (stereo unspecified)	-7	28	-6	-9	41	10
C(=C\c1ccccc1)/CN1CCN(C(c2cccs2)c2nnnn2-c2ccc3c(c2)OCCO3)CC1 (stereo unspecified)	-6	·	·	-14	7	6
COc1ccc(C=C2CCc3ccccc3C2=O)cc1	-195	·	·	-52*	-119	2
O=[N+]([O-])c1ccc(NN=C2CC3CCC2C3)c([N+](=O)[O-])c1 (stereo unspecified)	-15	·	·	-6	-22	0
Cc1cccnc1C(NC(=O)C1CCN(CCOc2ccc(F)cc2)CC1)c1ccc(F)cc1 (stereo unspecified)	-5	·	·	2	7	3
Nc1nc(=S)c2ncn([C@@H]3O[C@H](CO)[C@@H](O)[C@H]3O)c2[nH]1	6	0	72*	15	62*	-10
CCOC(=O)C1=C(c2ccccc2)NC(=O)NC1c1cc(Cl)c(O)c(OC)c1 (stereo unspecified)	7	11	8	0	8	7
CN1CCN(C(=O)CN(C)S(=O)(=O)c2ccc(F)cc2)CC1	2	-1	-5	-8	-15	12
CC1CCN(Cc2c(C(=O)N/N=C/c3ccc(C(C)C)cc3)nnn2-c2nonc2N)CC1	-5	5	-12	0	65*	-8
CNC(=O)OCc1snc(-c2ccccc2)c1COC(=O)NC	-10	·	·	-4	14	1
COc1cc(CNCCO)cc(Br)c1OCc1ccccc1Cl	-12	17	-8	-2	41	2
COc1ccc(C2NCCc3c2[nH]c2ccccc32)cc1CSc1nc2ccccc2s1 (stereo unspecified)	-18	23	-3	-23	92*	16
CSc1ccccc1OCc1cc(C(=O)N2CCc3c(Cl)cccc3C2)no1	-4	-7	11	2	7	-4
CCNc1ccc(Br)cc(C(=O)/C=C/c2ccc(Cl)cc2)c1=O	3	11	27	-11	33	1
O=C1CC(Sc2nnc(-c3ccccc3)o2)C(=O)N1c1ccccc1 (stereo unspecified)	-96	2	3	1	-63	-2
CC(=O)Oc1c(C)cc(Cl)cc1C(=O)Nc1ccc([N+](=O)[O-])cc1Cl	-157	20	53	-78*	-13	63*
